# Records with an inconclusive call do not appear. Unmarked numbers belong to inactive results. Calls of active or inactive are those of the source. Calls follow the shape of the dose curve; as a rule, active = well fitted cell-killing curve with a large enough effect; inconclusive = small, poorly fitted or top-dose-only effect, or effect the other way; inactive = no such curve, though single readings can be large or run the other way.
# Assay: Quantitative highthroughput screen to assess conditional lethalithy of SEM cells grown in Human Plasma-Like Medium with dialyzed fetal bovine serum (HPLM+ds) (AID 1963882)
# Settings: SEM B-ALL cells in HPLM+ds, CellTiter-Glo viability, 48 h; series mostly up to 45.8 µM; viability: at the top concentration
# Summary of the method: (§1)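 Each medium arm—HPLM with 10% dialyzed FBS, or RPMI1640 with 5 mM glucose and 10% untreated or dialyzed FBS—was screened against an 11-point, 3-fold compound titration for 48 h at 37 °C, with CellTiter-Glo luminescence as endpoint.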
# Also: nearly all actives have a fitted effect of over 35% in size.
# Potency is read from the fitted curve at half-maximal effect.
SMILES,Potency,viability [%]
CCN1CCC(n2cc(CNc3cc(Cl)c4ncc(C#N)c(Nc5ccc(F)c(Cl)c5)c4c3)nn2)CC1,18.7 µM (active),
O=C(Nc1ncc(-c2cc(C(F)F)nn2-c2c(Cl)cccc2Cl)s1)C1CC1,1.32 µM (active),
Clc1ccc(C(Cn2ccnc2)OCc2ccc(Sc3ccccc3)cc2)c(Cl)c1 (stereo not drawn),,77.6
CO[C@@H]1[C@H](N(C)C(=O)c2ccccc2)C[C@H]2O[C@]1(C)n1c3ccccc3c3c4c(c5c6ccccc6n2c5c31)C(=O)NC4,0.662 µM (active),
O=C1c2c(O)ccc(O)c2C(=O)c2c(NCCNCCO)ccc(NCCNCCO)c21,0.332 µM (active),
CN1N=C(N)c2cn([C@@H]3O[C@H](COP(=O)(O)O)[C@@H](O)[C@@H]3O)c3ncnc1c23,0.0296 µM (active),
O=C1CCC[C@@H]2[C@H]3CCC[N+]4([O-])CCC[C@@H](CN12)[C@@H]34 (stereo partly drawn),6.62 µM (active),
CN1CCc2c(n(Cc3ccc(C(=O)NO)cc3)c3ccccc23)C1,26.4 µM (active),
CC(C)C(=O)Nc1ccc([N+](=O)[O-])c(C(F)(F)F)c1,,103
Cc1cc(-c2ccc(CC(=O)Nc3ccc(-c4cccnc4)cc3)cc2)ccn1,6.62 µM (active),
CCCCCCCCCCCC(CC1OC(=O)C1CCCCCC)OC(=O)C(CC(C)C)NC=O (stereo not drawn),18.7 µM (active),
O=C(NCc1ccncc1)C12C[C@H]3C[C@@H](C1)CC(c1ccc(Cl)cc1)(C3)C2,14.8 µM (active),
Cc1cc(Nc2cc(N3CCN(C)CC3)nc(Sc3ccc(NC(=O)C4CC4)cc3)n2)n[nH]1,0.418 µM (active),
CCC[C@H](Nc1nc(-c2ccc(NC(=O)NCC)c(OC)c2)ncc1C)c1cccnc1,0.0418 µM (active),
O=C(O)CCCCC(CCSCc1ccccc1)SCc1ccccc1 (stereo not drawn),,94.1
COc1cc2ncnc(-n3nc(-c4ccccn4)nc3N)c2cc1OC,5.26 µM (active),
NCCCC(O)(P(=O)(O)O)P(=O)(O)O,16.6 µM (active),
CN(C)c1nc(Cc2ccc(NC(=O)c3ccc4ccccc4c3)cc2)nc(Cl)c1CC(=O)O,,102
CCCCC(C)(C)[C@H](O)C=C[C@H]1[C@H](O)CC(=O)[C@H]1CC=CCCCC(=O)O,20.9 µM (active),
CCc1cccc(CC)c1NC(=O)N1Cc2[nH]nc(NC(=O)c3ccc(N4CCN(C)CC4)cc3)c2C1,4.18 µM (active),
OC[C@H]1OC(O)C[C@@H](O)[C@H]1O (stereo partly drawn),,88.8
Oc1cc(-c2nc(-c3ccccc3)[nH]c2-c2ccncc2)ccc1Cl,,88.5
Nc1nc(NCCNc2ncc(-n3ccnc3)c(-c3ccc(Cl)cc3Cl)n2)ccc1[N+](=O)[O-],,85.4
CCN(CC)CCCCNc1ncc2c(n1)N(C)C(=O)N(c1c(Cl)c(OC)cc(OC)c1Cl)C2,14.8 µM (active),
Nc1nc2c(c(=O)[nH]1)N(C=O)[C@H](CNc1ccc(C(=O)N[C@@H](CCC(=O)O)C(=O)O)cc1)CN2,,112
Nc1nc(Cl)nc2c1ncn2[C@@H]1O[C@H](CO)[C@@H](O)[C@H]1F,,4.77
C[N+](C)([O-])CCNc1ccc(NCC[N+](C)(C)[O-])c2c1C(=O)c1c(O)ccc(O)c1C2=O,1.18 µM (active),

# Assay: Quantitative highthroughput screen to assess conditional lethalithy of SEM cells grown in RPMI1640 with unreated serum (RPMI+s) (AID 1963883);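 as to viability: 100% = DMSO wells and 0% = empty wells without cells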
# Settings: SEM B-ALL cells, CellTiter-Glo viability, 48 h; series mostly up to 45.8 µM; viability: at the top concentration
# Summary of the method: as §1
SMILES,Potency,viability [%]
CCN1CCC(n2cc(CNc3cc(Cl)c4ncc(C#N)c(Nc5ccc(F)c(Cl)c5)c4c3)nn2)CC1,3.32 µM (active),
O=C(Nc1ncc(-c2cc(C(F)F)nn2-c2c(Cl)cccc2Cl)s1)C1CC1,1.18 µM (active),
O=C1c2c(O)ccc(O)c2C(=O)c2c(NCCNCCO)ccc(NCCNCCO)c21,0.235 µM (active),
CN1N=C(N)c2cn([C@@H]3O[C@H](COP(=O)(O)O)[C@@H](O)[C@@H]3O)c3ncnc1c23,0.0296 µM (active),
O=C1CCC[C@@H]2[C@H]3CCC[N+]4([O-])CCC[C@@H](CN12)[C@@H]34 (stereo partly drawn),7.43 µM (active),
CN1CCc2c(n(Cc3ccc(C(=O)NO)cc3)c3ccccc23)C1,23.5 µM (active),
Nc1nccc(Oc2ccc(NC(=O)c3c[nH]cc(-c4ccc(F)cc4)c3=O)cc2F)c1Cl,0.59 µM (active),
CC(C)C(=O)Nc1ccc([N+](=O)[O-])c(C(F)(F)F)c1,,94.7
O=C(Nc1ccc([N+](=O)[O-])cc1Cl)c1cc(Cl)ccc1O,1.18 µM (active),
Cc1cc(-c2ccc(CC(=O)Nc3ccc(-c4cccnc4)cc3)cc2)ccn1,10.5 µM (active),
CCCCCCCCCCCC(CC1OC(=O)C1CCCCCC)OC(=O)C(CC(C)C)NC=O (stereo not drawn),5.9 µM (active),
COc1cc(OC)c(NC(=O)Nc2cc(C)on2)cc1Cl,,75.3
O=C(NCc1ccncc1)C12C[C@H]3C[C@@H](C1)CC(c1ccc(Cl)cc1)(C3)C2,7.43 µM (active),
Cc1cc(Nc2cc(N3CCN(C)CC3)nc(Sc3ccc(NC(=O)C4CC4)cc3)n2)n[nH]1,0.372 µM (active),
O=C(O)CCCCC(CCSCc1ccccc1)SCc1ccccc1 (stereo not drawn),,86.8
NCCCC(O)(P(=O)(O)O)P(=O)(O)O,2.96 µM (active),
CN(C)c1nc(Cc2ccc(NC(=O)c3ccc4ccccc4c3)cc2)nc(Cl)c1CC(=O)O,,111
CCc1c2c(nc3ccc(O)cc13)-c1cc3c(c(=O)n1C2)COC(=O)[C@]3(O)CC,0.0083 µM (active),
CCc1cccc(CC)c1NC(=O)N1Cc2[nH]nc(NC(=O)c3ccc(N4CCN(C)CC4)cc3)c2C1,1.66 µM (active),
OC[C@H]1OC(O)C[C@@H](O)[C@H]1O (stereo partly drawn),,103
Nc1nc(NCCNc2ncc(-n3ccnc3)c(-c3ccc(Cl)cc3Cl)n2)ccc1[N+](=O)[O-],,91.7
CCN(CC)CCCCNc1ncc2c(n1)N(C)C(=O)N(c1c(Cl)c(OC)cc(OC)c1Cl)C2,13.2 µM (active),
Nc1nc2c(c(=O)[nH]1)N(C=O)[C@H](CNc1ccc(C(=O)N[C@@H](CCC(=O)O)C(=O)O)cc1)CN2,,91.1
Nc1nc(Cl)nc2c1ncn2[C@@H]1O[C@H](CO)[C@@H](O)[C@H]1F,,2.19
C[C@@H]1C[C@H]2[C@@H]3CCC4=CC(=O)C=C[C@]4(C)[C@@]3(Cl)[C@@H](O)C[C@]2(C)[C@@]1(OC(=O)c1ccco1)C(=O)CCl,,49.9
C[N+](C)([O-])CCNc1ccc(NCC[N+](C)(C)[O-])c2c1C(=O)c1c(O)ccc(O)c1C2=O,0.296 µM (active),

# — PubChem BioAssay (NCATS)
